Compound activity deposited in PubChem BioAssay by National Center for Advancing Translational Sciences (NCATS).
Rows were chosen to be rich in hits. Some 5.3% of all compounds tested hit in one or more screens of this group.
HPGD block: HPGD (human) dehydrogenase inhibition | 150,000 compounds, 4.3% hits | Potency, µM, for inactives: at the top dose activity change, negative = inhibition, actives largely listed as inhibitors | purified HPGD, NADH fluorescence kinetic, PGE2 substrate | AID 894; active means well fitted inhibition curve with a large enough effect, not every such curve was filed as active; inconclusive means small, poorly fitted or top-dose-only effect, or another doubt; inactive means no such curve, though single readings can be large or run the other way; further: potency means the concentration at half of the fitted maximal effect
Target sequence (P15428 whole entry, looked up): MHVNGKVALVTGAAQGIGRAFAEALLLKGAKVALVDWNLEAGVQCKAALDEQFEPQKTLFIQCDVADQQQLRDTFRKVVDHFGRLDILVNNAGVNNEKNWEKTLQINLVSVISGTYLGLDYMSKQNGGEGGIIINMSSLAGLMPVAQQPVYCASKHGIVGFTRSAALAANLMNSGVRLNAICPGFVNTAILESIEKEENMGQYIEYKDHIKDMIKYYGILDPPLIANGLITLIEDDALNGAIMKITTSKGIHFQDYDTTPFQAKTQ
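NADH formation kinetics: reaction with 30 uM PGE2 and 1 mM NAD+ (final), 20 nM enzyme, Tris-HCl pH 8 with Tween 20, after 15 min compound preincubation at room temperature. Fluorescence change, last versus first of five reads.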
PNC inhibitor: inhibitors of perinucleolar compartment assembly; PC3M PTB-GFP, PNC prevalence imaging, 16 h; stronger effect = lower value; activity change (PNC), negative = inhibition, % at 10 µM; 140,000 compounds, 3.1% hits;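 active means readout at or below -70, meaning at least 70% loss of cells showing the perinucleolar compartment, a nuclear body marking cancer cells; inconclusive means readout between -30 and a set limit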;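 further: plate controls were DMSO wells for no effect and camptothecin positive control wells for full effect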
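Read-out is percentage of cells bearing a perinucleolar compartment, from automated 20x imaging of fixed, Hoechst-stained PC3M PTB-GFP cells. Cells were seeded 4 h, then exposed 16 h to compound (23 nl of library stock) in duplicate plates.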
IMPase inh: cell-permeable inhibitors of inositol monophosphatase (IMPase); P97697; CHO-M1 cells, IP1 accumulation, HTRF TR-FRET ratio; inhibition (IP1 accumulation), % at 46.1 µM; 120,000 tested, under 10 active; AID 901; active means well fitted curve in the direction sought with a large enough effect in the signal ratio, not every such curve was filed as active; inconclusive means small, poorly fitted or top-dose-only effect, or a change in a side signal; inactive means no such curve, though single readings can be large or run the other way; the % refers to the signal ratio;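 further: cells stimulated with carbachol in lithium chloride buffer; plate controls were DMSO basal wells for no effect and reference inhibitor wells for full effect; higher means more IMPase inhibition seen as more IP1 and lower FRET ratio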
Target sequence (P97697 whole entry, looked up): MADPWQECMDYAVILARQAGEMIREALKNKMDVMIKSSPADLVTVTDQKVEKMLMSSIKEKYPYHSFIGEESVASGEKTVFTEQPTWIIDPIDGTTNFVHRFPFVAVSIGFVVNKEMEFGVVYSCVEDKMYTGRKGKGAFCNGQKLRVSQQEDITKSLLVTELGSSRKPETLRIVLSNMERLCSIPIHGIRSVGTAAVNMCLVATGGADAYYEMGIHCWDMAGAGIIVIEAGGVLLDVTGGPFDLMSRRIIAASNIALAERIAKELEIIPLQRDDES
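Cellular IMPase inhibition is scored as a rise in cytosolic IP1, detected by competitive TR-FRET between d2-labelled IP1 and a europium anti-IP1 antibody. M1-expressing CHO cells were stimulated with carbachol for 30 min at 37C, with lithium (50 mM LiCl) present in the buffer.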
12-hLO inh: inhibitors of human 12-lipoxygenase (ALOX12); purified 12-hLO, xylenol orange hydroperoxide absorbance; Potency, µM (titrated, usually from 57.1 µM), inactives show at the top dose activity change, negative = inhibition, actives largely listed as inhibitors; 150,000 compounds, 0.12% hits; further: potency means the concentration at half of the fitted maximal effect; nearly all actives have a fitted effect of over 55% in size
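150 nM 12hLO, 25 mM Hepes pH 7.0 + 0.01% Triton X-100; cpd preinc 15 min RT; 40 uM arachidonic acid, 30 min RT; Fe-XO 30 min; A573/A405 ratio as read-out.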
IMPase Li inh: membrane-permeable IMPase blocker, potentiated with lithium | 210,000 compounds, 0.35% hits | Potency, µM (doses to about 59.4 µM), for the others: at the top dose activity, negative = IMPase inhibition, hits mostly inhibitors | CHO-M1 cells, IP1 TR-FRET (IP-One), carbachol + lithium | AID 1457;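 further: IP1 builds up when IMPase is blocked and the TR-FRET signal falls; potency means the concentration at half of the fitted maximal effect; plate controls were basal vehicle for no effect and high inhibitor control for full effect; nearly all actives have a fitted effect of over 50% in size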
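Lithium-sensitised IP1 accumulation assay; M1-expressing CHO cells treated 30 min at 37C with compound. Competitive antibody detection by time-resolved FRET followed a 10 min room-temperature lysis step.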
ALOX15B inhib: blocks human 15-lipoxygenase 2 activity. O15296. purified 15hLO-2, xylenol orange hydroperoxide absorbance. Potency, µM (titrated, usually from 57.1 µM), for inactives: top-dose activity change, negative = inhibition, usual class: inhibitors. 110,000 compounds, 0.56% hits. AID 881; further: potency means the concentration at half of the fitted maximal effect; nearly all actives have a fitted effect of over 60% in size
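Purified human 15hLO-2 (50 nM) preincubated 15 min with compound, then 45 uM arachidonic acid for 90 min at RT in 25 mM Hepes pH 7.5, 0.01% Triton X-100. Hydroperoxide detected by Fe-xylenol orange; 573/405 nm absorbance ratio.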
* hit, by the source's call; [ ] = remark or other dose. Unless noted, the call rests on the fitted dose curve; in most records, active means well fitted curve in the direction sought with a large enough effect; inconclusive means small, poorly fitted or top-dose-only effect, or another doubt; inactive means no such curve, though single readings can be large; an effect the other way counts as inactive or inconclusive. Unless noted, on the % scale 0 is the no-effect control and ±100 the full control effect.

Screening CC(C)Cc1nc2sc3c(=O)[nH]cnc3c2c2c1CCC2 returned HPGD block inconclusive, PNC inhibitor inconclusive, 12-hLO inh 0% and IMPase Li inh 10µM*.
For COc1ccc(CCNC(=O)c2ccc(-c3ccc([N+](=O)[O-])cc3)o2)cc1OC the results were HPGD block -8%, PNC inhibitor 23, IMPase inh 5, 12-hLO inh 1% and IMPase Li inh 15%.
CSCCC(NC(=O)c1ccccc1)C(=O)NC1CCCC1 (configuration not stated) was read as HPGD block -6%, PNC inhibitor -84*, IMPase inh 6, 12-hLO inh -5%, IMPase Li inh 25%[38.3 µM] and ALOX15B inhib -2%.
COc1ccc(N(C(=O)c2ccco2)S(=O)(=O)c2cccc([N+](=O)[O-])c2)cc1 was read as HPGD block inconclusive, PNC inhibitor 70, IMPase inh 7, 12-hLO inh 5%, IMPase Li inh 3%[38.3 µM] and ALOX15B inhib -3%.
`Cn1nnc2ccccc2c1=O` gave IMPase Li inh -4%.
For COc1ccccc1C(c1nnnn1CCc1ccccc1)N1CCCCCC1 (configuration not stated) the results were HPGD block 0%, PNC inhibitor -19, IMPase inh 10, 12-hLO inh -7%, IMPase Li inh 29%[38.3 µM] and ALOX15B inhib -2%.
Cc1cccc(OCCCN2C(=O)C(=O)c3cc(C)ccc32)c1 was read as IMPase Li inh 1%.
`CCN(C(=O)COC(=O)CNC(=O)c1ccc(C)c(C)c1)C1CCS(=O)(=O)C1` (configuration not stated) gave HPGD block -12%, PNC inhibitor -121*, 12-hLO inh -6% and IMPase Li inh -9%.
O=C(Cn1c(NCCO)nc2ccccc21)NCCc1ccc(F)cc1 was read as HPGD block -14%, PNC inhibitor -15, IMPase inh -1, 12-hLO inh -7%, IMPase Li inh 0%[38.3 µM] and ALOX15B inhib 14%.
For O=C(NC(Cc1c[nH]c2ccccc12)c1nnc2n1CCCCC2)c1ccccc1Cl (configuration not stated) the results were HPGD block 25µM*, PNC inhibitor 21, IMPase inh -1, 12-hLO inh -4%, IMPase Li inh -6%[38.3 µM] and ALOX15B inhib -5%.
For CCCOc1ccc(C2c3c(oc4ccccc4c3=O)C(=O)N2c2nnc(C(C)C)s2)cc1 (configuration not stated) the results were IMPase inh -1.
For CCOC(=O)c1c(-c2ccc(C)cc2)csc1NC1=NS(=O)(=O)c2ccccc21 the results were HPGD block inconclusive, PNC inhibitor 29, 12-hLO inh 0% and IMPase Li inh 11µM*.
For Cc1c(Nc2ncccc2C(=O)O)cccc1C(F)(F)F the results were HPGD block -13%, IMPase inh -8[20.6 µM], 12-hLO inh 1%, IMPase Li inh 8% and ALOX15B inhib -6%.
`CCNc1ncc2ncc(=O)n(CCOC)c2n1` gave IMPase Li inh -8% and ALOX15B inhib 10%.
CC(C)OC(=O)CSc1nnc(-c2cccnc2)n1N was read as HPGD block -12%, PNC inhibitor 18, IMPase inh 5, 12-hLO inh -3%, IMPase Li inh -3%[38.3 µM] and ALOX15B inhib 7%.
For NC(=O)CC[C@H](NC(=O)c1ccc(F)cc1)C(=O)OCC(=O)Nc1c(F)c(F)c(F)c(F)c1F the results were HPGD block -7%, PNC inhibitor -92*, 12-hLO inh 2% and IMPase Li inh 1%.
Screening CCCn1c(O)c(C=Nc2ccccc2)sc1=S returned IMPase Li inh 13%.
For CC1=Nn2c(nnc2-c2ccccc2Cl)SC1 the results were HPGD block 25µM*, PNC inhibitor 20, IMPase inh -8, 12-hLO inh -2%, IMPase Li inh 8%[38.3 µM] and ALOX15B inhib 2%.
For O=C(CC(c1ccccc1)c1cc(Br)ccc1O)N1CCCC1 (configuration not stated) the results were IMPase Li inh 19%.
Screening Nc1c(-c2ccccc2)cnn1-c1cccc(C(F)(F)F)c1 returned HPGD block 10µM*, PNC inhibitor inconclusive, IMPase inh -14[1.84 µM], 12-hLO inh 4%, IMPase Li inh 6%[38.3 µM] and ALOX15B inhib 26%[11.4 µM].
For Cc1cccc(/C(N)=N/OC(=O)CCCN2C(=O)c3ccccc3C2=O)c1 the results were HPGD block -24%, PNC inhibitor 19, IMPase inh -4, 12-hLO inh 2%, IMPase Li inh -3%[38.3 µM] and ALOX15B inhib -4%.
For COc1cc(/C=C/C(=O)O)cc2c1OCCO2 the results were IMPase Li inh 2%.
CCCOc1cccc(NC(=O)c2c(-c3ccccc3Cl)noc2C)c1 was read as IMPase inh 2.
`c1ccc(CCc2nn3c(Cn4cnc5ccccc54)nnc3s2)cc1` gave HPGD block 16µM*, PNC inhibitor 7, IMPase inh 3, 12-hLO inh 6%, IMPase Li inh 14% and ALOX15B inhib 5%.
Screening Cc1nnc(NN2CCOCC2)[nH]c1=O returned IMPase Li inh -11%.
`COc1ccc(N/C=C(/C(C)=O)c2ccccc2)cc1` gave HPGD block 22µM*, PNC inhibitor inconclusive, IMPase inh -6, 12-hLO inh -16%, IMPase Li inh 41%[38.3 µM] and ALOX15B inhib -2%.
Cc1cccc(NS(=O)(=O)c2cccs2)c1 was read as HPGD block 28µM*, PNC inhibitor 12, IMPase inh 3, 12-hLO inh 0%, IMPase Li inh 33%[38.3 µM] and ALOX15B inhib 6%.
`CC(C)CN(C(=O)CN1CCN(c2ccccc2O)CC1)c1c(N)n(CC(C)C)c(=O)[nH]c1=O` gave HPGD block -17%, PNC inhibitor -86*, 12-hLO inh -2% and IMPase Li inh -2%.
